# Source: the supplement of paper PMC9262897, “Low-cost anti-mycobacterial drug discovery using engineered E. coli” (Nature Communications, 2022)
# Counter-ions that a name gives are not always drawn. ± gives the standard deviation of the averaged measurements.
# Tested on: E. coli TESEC Alr+ wild-type control
# Experiment: growth (OD600 after 10 h); higher = more growth (less inhibition)
# Settings: compound 0.1 mM; raw OD600 reference: median of DMSO wells 0.49, cell-free background 0.052
# Description: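 TESEC Mtb Alr E. coli (ΔaraC ΔtolC ΔentC Δalr ΔdadX, arabinose-inducible Mtb Alr) or the Alr+ wild-type control strain, grown in defined M9-fructose medium without D-alanine in 96-well plates with Prestwick library compounds at 0.1 mM and 1% DMSO. Low Alr induction is 0.1 µM arabinose and high induction is 10 mM arabinose.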
row,SMILES,growth
1,Cc1onc(-c2c(F)cccc2Cl)c1C(=O)N[C@@H]1C(=O)N2[C@@H]1SC(C)(C)[C@@H]2C(=O)O [Flucloxacillin sodium],0.496 ± 0.053
2,CN(C/C=C/c1ccccc1)Cc1cccc2ccccc12 [Naftifine hydrochloride],0.374 ± 0.0058
3,COc1ccccc1Oc1c(NS(=O)(=O)c2ccc(C(C)(C)C)cc2)nc(-c2ncccn2)nc1OCCO [Bosentan],0.544 ± 0.091
4,O=C(O)CCC(=O)Nc1ccc(S(=O)(=O)Nc2nccs2)cc1 [Succinylsulfathiazole],0.455 ± 0.037
5,NC(=O)OCC(O)COc1ccc(Cl)cc1 (stereo not given) [Chlorphensin carbamate],0.523 ± 0.01
6,C(=C\c1ccccc1)/CN1CCN(C(c2ccccc2)c2ccccc2)CC1 [Cinnarizine],0.539 ± 0.055
7,Cc1ccccc1OCC(O)CO (stereo not given) [Mephenesin],0.494 ± 0.1
8,O=C(O)CN(CCN(CC(=O)O)CC(=O)O)CCN(CC(=O)O)CC(=O)O [Pentetic acid],0.0804 ± 0.0038
9,CC(=O)OCC(=O)[C@@]1(OC(C)=O)[C@@H](C)C[C@H]2[C@@H]3C[C@H](F)C4=CC(=O)C=C[C@]4(C)[C@@]3(F)[C@@H](O)C[C@@]21C [Diflorasone Diacetate],0.398 ± 0.015
10,O=C1C(CC[S+]([O-])c2ccccc2)C(=O)N(c2ccccc2)N1c1ccccc1 (stereo not given) [Sulfinpyrazone],0.542 ± 0.093
11,O=C(CCNNC(=O)c1ccncc1)NCc1ccccc1 [Nialamide],0.516 ± 0.07
12,C[N+]1(C)CCC(=C(c2ccccc2)c2ccccc2)CC1 [Diphemanil methylsulfate],0.4312 ± 0.0036
13,Cc1ccc(C)c(OCCCC(C)(C)C(=O)O)c1 [Gemfibrozil],0.41 ± 0.018
14,O=C1CCc2cc(OCCCCc3nnnn3C3CCCCC3)ccc2N1 [Cilostazol],0.461 ± 0.015
15,COc1cc(C(=O)NCc2ccc(OCCN(C)C)cc2)cc(OC)c1OC [Trimethobenzamide hydrochloride],0.464 ± 0.066
16,Cc1nnc(SCC2=C(C(=O)O)N3C(=O)[C@@H](NC(=O)Cn4cnnn4)[C@H]3SC2)s1 [Cefazolin sodium salt],0.562 ± 0.098
17,N#Cc1ccc(C(c2ccc(C#N)cc2)n2cncn2)cc1 [Letrozole],0.502 ± 0.046
18,CCOc1nc2cccc(C(=O)O)c2n1Cc1ccc(-c2ccccc2-c2nnn[nH]2)cc1 [Candesartan],0.642 ± 0.092
19,CC(CNC1CCCCC1)OC(=O)c1ccccc1 (stereo not given) [Hexylcaine hydrochloride],0.552 ± 0.022
20,C#C[C@]1(O)CC[C@H]2[C@@H]3CCC4=Cc5oncc5C[C@]4(C)[C@H]3CC[C@@]21C [Danazol],0.46 ± 0.05

row,SMILES,growth
1,CC1CC(OC(=O)c2ccccc2O)CC(C)(C)C1 (stereo not given) [Homosalate],0.543 ± 0.057
2,CCOc1ccc2c(c1)C(C)=CC(C)(C)N2 [Ethoxyquin],0.3809 ± 0.0031
3,CN(C)CCN(Cc1ccc(Cl)cc1)c1ccccn1 [Chloropyramine hydrochloride],0.432 ± 0.016
4,COc1ccc([C@@H]2CC(=O)c3c(O)cc(O[C@@H]4O[C@H](CO[C@@H]5O[C@@H](C)[C@H](O)[C@@H](O)[C@H]5O)[C@@H](O)[C@H](O)[C@H]4O)cc3O2)cc1O [Hesperidin],0.521 ± 0.053
5,CO[C@H]1C[C@H](O[C@H]2[C@H](C)[C@@H](O[C@@H]3O[C@H](C)C[C@H](N(C)C)[C@H]3OC(C)=O)[C@@H](C)C[C@@]3(CO3)C(=O)[C@H](C)[C@@H](OC(C)=O)[C@@H](C)[C@@H](C)OC(=O)[C@@H]2C)O[C@@H](C)[C@@H]1OC(C)=O [Troleandomycin],0.0617 ± 0.0015
6,CCCCCN(CCCCC)C(=O)C(CCC(=O)O)NC(=O)c1ccc(Cl)c(Cl)c1 (stereo not given) [Lorglumide sodium salt],0.104 ± 0.002
7,CC(Oc1ccccc1)C(=O)N[C@@H]1C(=O)N2[C@@H]1SC(C)(C)[C@@H]2C(=O)O (stereo not given in full) [Phenethicillin potassium salt],0.482 ± 0.075
8,C#C[C@]1(O)CC[C@H]2[C@@H]3CCC4=CC(=O)CC[C@@H]4[C@H]3CC[C@@]21C [Norethindrone],0.427 ± 0.016
9,CC[C@H](C)[C@H](N)C1=N[C@H](C(=O)N[C@@H](CC(C)C)C(=O)N[C@H](CCC(=O)O)C(=O)N[C@H](C(=O)N[C@H]2CCCCNC(=O)[C@H](CC(N)=O)NC(=O)[C@@H](CC(=O)O)NC(=O)[C@H](Cc3cnc[nH]3)NC(=O)[C@@H](Cc3ccccc3)NC(=O)[C@H]([C@@H](C)CC)NC(=O)[C@@H](CCCN)NC2=O)[C@@H](C)CC)CS1 [Bacitracin],0.49 ± 0.073
10,CN(C)CC/C=C1/c2ccccc2COc2ccc(CC(=O)O)cc21 [Olopatadine hydrochloride],0.589 ± 0.097
11,C[C@]12CCC(=O)C=C1C=C[C@@H]1[C@@H]2CC[C@@]2(C)[C@H]1CC[C@@]21CCC(=O)O1 [Canrenone],0.282 ± 0.014
12,CCC(C)n1ncn(-c2ccc(N3CCN(c4ccc(OCC5COC(Cn6cncn6)(c6ccc(Cl)cc6Cl)O5)cc4)CC3)cc2)c1=O (stereo not given) [Itraconazole],0.44 ± 0.018
13,CCCOc1ccc(C(=O)OCCN(CC)CC)cc1N [Proparacaine hydrochloride],0.469 ± 0.043
14,COc1ccc([C@@H]2Sc3ccccc3N(CCN(C)C)C(=O)[C@@H]2OC(C)=O)cc1 [Diltiazem hydrochloride],0.476 ± 0.011
15,CCc1cccc2c3c([nH]c12)C(CC)(CC(=O)O)OCC3 (stereo not given) [Etodolac],0.415 ± 0.021
16,N=C(N)NC(=O)c1nc(Cl)c(N)nc1N [Amiloride hydrochloride dihydrate],0.497 ± 0.071
17,N=C(N)c1ccc(OCCCCCOc2ccc(C(=N)N)cc2)cc1 [Pentamidine isethionate],0.194 ± 0.068
18,COc1ccccc1O [Guaiacol],0.558 ± 0.079
19,CN(C)CCOC1=Cc2ccccc2Sc2ccc(Cl)cc21 [Zotepine],0.0664 ± 0.019
20,CC(=O)N[C@@H](CS)C(=O)O [Acetylcysteine],0.475 ± 0.06
